We go through 14 compounds from PubChem BioAssay (NCATS).

Inconclusive results are not listed. Unmarked numbers belong to inactive results. Activity calls are given as the source filed them. Calls follow the shape of the dose curve; as a rule, active = well fitted inhibition curve with a large enough effect; inconclusive = small, poorly fitted or top-dose-only effect; inactive = flat fitted curve, though single readings scatter.

Holding throughout (assay): qHTS profiling for inhibitors of Plasmodium falciparum proliferation (AID 504749); also: nearly all actives have a fitted effect of over 60% in size
Conditions in all cases: P. falciparum in erythrocytes, SYBR Green DNA, 72 h; series mostly up to 28.7 µM

One test concerns AA1029. In outline: (§1)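 P. falciparum-infected erythrocytes (0.3% parasitemia, 2.5% hematocrit final) were exposed to compounds for 72 h at 37 C in 5% CO2, then lysed with SYBR Green buffer overnight at room temperature; parasite DNA fluorescence was normalized to artemisinin and DMSO controls.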
Another test deals with ATS95. In outline:
as §1

The next test relates to CP291. In a few lines: as §1
The next test has as its system CP335. In outline:
as §1

The subject of the next test is DFO2036. In a few lines: as §1
In a further test the test system is P93_24. In a few lines:
as §1

Another test deals with TAB165. In outline: as §1
Potency is read from the fitted curve at half-maximal effect.

Regarding `OCC(O)[C@H]1O[C@@H]2O[C@H](C(Cl)(Cl)Cl)O[C@@H]2[C@H]1O` (stereo partly drawn), the Potency entry in the test with AA1029, in the test on ATS95, in the test on CP291, with CP335, in the test on DFO2036 and in the test on P93_24 was “inactive” each time. Moreover, in the test on TAB165, the Potency result is “inactive”.

As to `C[C@]12C=CC(=O)C=C1CC[C@@H]1C2CC[C@]2(C)OC(=O)CCC12` (stereo partly drawn), the Potency entry in the test with AA1029, in the test with ATS95, in the test on CP291, with CP335, in the test on DFO2036 and in the test on P93_24 was “inactive” in each case. Moreover, in the test with TAB165, the Potency result was “inactive”.

Regarding `CCCCCc1cc(O)c2c(c1)OC(C)(C)C1CC=C(C)CC21` (stereo not drawn), the Potency in the test on AA1029 is 2.82 µM (active); with ATS95 it was 3.16 µM (active); in the test with CP291 it was 6.75 µM (active); in the test with CP335, 3.38 µM (active); in the test with DFO2036, 3.16 µM (active); in the test with P93_24 it was 2.51 µM (active). For the same compound, the Potency in the test on TAB165 was 2 µM (active).

For `[S]=[Sb][S][Sb]=[S]`, the Potency result with AA1029, in the test on ATS95, in the test with CP291, in the test with CP335, in the test on DFO2036 and with P93_24 was “inactive” in each case. For the same compound, the Potency entry in the test with TAB165 is “inactive”.

With `CN1C2CCC1C(C(=O)O)C(OC(=O)c1ccccc1)C2` (stereo not drawn), the Potency entry in the test on AA1029, in the test with ATS95, in the test on CP291, in the test on CP335, in the test with DFO2036 and in the test with P93_24 was “inactive” in each case. Besides, in the test on TAB165, the Potency entry was “inactive”.

For `CCOC(=O)/C=C(C)/C=C/CC(C)CCCC(C)C` (stereo not drawn), the Potency result with AA1029, in the test with ATS95, in the test with CP291, with CP335, with DFO2036 and in the test with P93_24 was “inactive” throughout. Further, in the test on TAB165, the Potency result is “inactive”.

`Cc1cc(C)cc(C(=O)OC2CC3CCC(C2)N3C)c1` (stereo not drawn): the Potency result in the test with AA1029, in the test on ATS95, with CP291, in the test with CP335, in the test with DFO2036 and in the test on P93_24 was “inactive” each time. In addition, the Potency result in the test with TAB165 is “inactive”.

`C=C1Nc2ccccc2C(=O)N1c1ccccc1C`: the Potency entry in the test with AA1029, in the test with ATS95, in the test with CP291, with CP335, in the test on DFO2036 and in the test with P93_24 was “inactive” throughout. For the same compound, the Potency result in the test on TAB165 is “inactive”.

On to `C=CC[N+]1(C)CCC23c4c5ccc(O)c4O[C@H]2C(=O)CC[C@@]3(O)C1C5` (stereo partly drawn), for which the Potency entry with AA1029, with ATS95, in the test on CP291, in the test with CP335, with DFO2036 and with P93_24 was “inactive” throughout. Moreover, in the test with TAB165, the Potency entry was “inactive”.

For `CCCN1CCCC2Cc3nc(N)ncc3CC21` (stereo not drawn), the Potency result in the test with AA1029, with ATS95, with CP291, with CP335, in the test with DFO2036 and in the test with P93_24 was “inactive” in each case. In addition, in the test with TAB165, the Potency entry is “inactive”.

For `C[C@H](N)Cc1ccccc1`, the Potency entry in the test with AA1029, with ATS95, in the test with CP291, in the test on CP335, in the test with DFO2036 and in the test with P93_24 was “inactive” throughout. Also, in the test with TAB165, the Potency entry is “inactive”.

Take `Nc1nc(O)c(-c2ccccc2)o1`: the Potency result in the test with AA1029, with ATS95, in the test with CP291, with CP335, with DFO2036 and in the test on P93_24 was “inactive” in each case. For the same compound, the Potency entry in the test with TAB165 is “inactive”.

Take `OC[C@@H](O)[C@H]1O[C@@H]2OC(C(Cl)(Cl)Cl)O[C@H]2[C@H]1O` (stereo partly drawn): the Potency entry in the test on AA1029, with ATS95, in the test on CP291, in the test with CP335, in the test on DFO2036 and in the test on P93_24 was “inactive” in each case. Moreover, in the test on TAB165, the Potency result was “inactive”.

In the case of `CC1OC(O[C@H]2C[C@@H](O)[C@]3(CO)[C@@H]4C(CC[C@]3(O)C2)[C@@]2(O)CC[C@H](C3=CC(=O)OC3)[C@@]2(C)C[C@H]4O)C(O)C(O)C1O` (stereo partly drawn), the Potency result in the test on AA1029, in the test with ATS95, in the test with CP291, in the test with CP335, in the test on DFO2036 and in the test with P93_24 was “inactive” each time. Also, the Potency result with TAB165 was “inactive”.
